Results on nine compounds are retold here after PubChem BioAssay.

Assay [1] is described as follows: small molecules captured by biotinylated probe aFSTL3 – biochemical, small-molecule microarray, fluorescence 635/667, stem cell growth factor project, primary screen (AID 1064).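 Further: measures binding of the biotinylated anti-FSTL3 antibody to printed compounds.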 The settings on record: higher = more signal.
The nature of assay [2]: binders from COS7 lysate, DM2A8 probe, primary screen, torsin A project, cell lysate, small-molecule microarray, fluorescence 635/667 (AID 1065). As to conditions: higher = more signal, COS7 lysate expressing mutant human TOR1A.
Assay [3] can be described thus: small molecules captured by biotinylated probe aFGF2 – biochemical, small-molecule microarray, fluorescence 635/667, stem cell growth factor project, primary screen (AID 1067).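 Further: measures binding of biotinylated aFGF2 protein to printed compounds on slides; z-score merges feature fluorescence and signal-to-noise across triplicate slides.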 As to conditions: higher = more signal.
Assay [4] is described as follows: small molecules captured by biotinylated probe aFGF10 – biochemical, small-molecule microarray, fluorescence 635/667, stem cell growth factor project, primary screen (AID 1071).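 Further: score merges 667 nm spot intensity and signal to noise from triplicate slides.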 The settings on record: higher = more signal.
For assay [5], the target named is Neurogenic locus notch homolog protein 2 (Homo sapiens) (UniProt Q04721). In words: small molecules binding Notch2 protein – biochemical, small-molecule microarray, 635 nm fluorescence, stem cell growth factors, primary screen (AID 1073). The settings on record: higher = more signal.
Neurogenic locus notch homolog protein 2 (Homo sapiens), sequence (Q04721 whole entry, looked up, canonical isoform): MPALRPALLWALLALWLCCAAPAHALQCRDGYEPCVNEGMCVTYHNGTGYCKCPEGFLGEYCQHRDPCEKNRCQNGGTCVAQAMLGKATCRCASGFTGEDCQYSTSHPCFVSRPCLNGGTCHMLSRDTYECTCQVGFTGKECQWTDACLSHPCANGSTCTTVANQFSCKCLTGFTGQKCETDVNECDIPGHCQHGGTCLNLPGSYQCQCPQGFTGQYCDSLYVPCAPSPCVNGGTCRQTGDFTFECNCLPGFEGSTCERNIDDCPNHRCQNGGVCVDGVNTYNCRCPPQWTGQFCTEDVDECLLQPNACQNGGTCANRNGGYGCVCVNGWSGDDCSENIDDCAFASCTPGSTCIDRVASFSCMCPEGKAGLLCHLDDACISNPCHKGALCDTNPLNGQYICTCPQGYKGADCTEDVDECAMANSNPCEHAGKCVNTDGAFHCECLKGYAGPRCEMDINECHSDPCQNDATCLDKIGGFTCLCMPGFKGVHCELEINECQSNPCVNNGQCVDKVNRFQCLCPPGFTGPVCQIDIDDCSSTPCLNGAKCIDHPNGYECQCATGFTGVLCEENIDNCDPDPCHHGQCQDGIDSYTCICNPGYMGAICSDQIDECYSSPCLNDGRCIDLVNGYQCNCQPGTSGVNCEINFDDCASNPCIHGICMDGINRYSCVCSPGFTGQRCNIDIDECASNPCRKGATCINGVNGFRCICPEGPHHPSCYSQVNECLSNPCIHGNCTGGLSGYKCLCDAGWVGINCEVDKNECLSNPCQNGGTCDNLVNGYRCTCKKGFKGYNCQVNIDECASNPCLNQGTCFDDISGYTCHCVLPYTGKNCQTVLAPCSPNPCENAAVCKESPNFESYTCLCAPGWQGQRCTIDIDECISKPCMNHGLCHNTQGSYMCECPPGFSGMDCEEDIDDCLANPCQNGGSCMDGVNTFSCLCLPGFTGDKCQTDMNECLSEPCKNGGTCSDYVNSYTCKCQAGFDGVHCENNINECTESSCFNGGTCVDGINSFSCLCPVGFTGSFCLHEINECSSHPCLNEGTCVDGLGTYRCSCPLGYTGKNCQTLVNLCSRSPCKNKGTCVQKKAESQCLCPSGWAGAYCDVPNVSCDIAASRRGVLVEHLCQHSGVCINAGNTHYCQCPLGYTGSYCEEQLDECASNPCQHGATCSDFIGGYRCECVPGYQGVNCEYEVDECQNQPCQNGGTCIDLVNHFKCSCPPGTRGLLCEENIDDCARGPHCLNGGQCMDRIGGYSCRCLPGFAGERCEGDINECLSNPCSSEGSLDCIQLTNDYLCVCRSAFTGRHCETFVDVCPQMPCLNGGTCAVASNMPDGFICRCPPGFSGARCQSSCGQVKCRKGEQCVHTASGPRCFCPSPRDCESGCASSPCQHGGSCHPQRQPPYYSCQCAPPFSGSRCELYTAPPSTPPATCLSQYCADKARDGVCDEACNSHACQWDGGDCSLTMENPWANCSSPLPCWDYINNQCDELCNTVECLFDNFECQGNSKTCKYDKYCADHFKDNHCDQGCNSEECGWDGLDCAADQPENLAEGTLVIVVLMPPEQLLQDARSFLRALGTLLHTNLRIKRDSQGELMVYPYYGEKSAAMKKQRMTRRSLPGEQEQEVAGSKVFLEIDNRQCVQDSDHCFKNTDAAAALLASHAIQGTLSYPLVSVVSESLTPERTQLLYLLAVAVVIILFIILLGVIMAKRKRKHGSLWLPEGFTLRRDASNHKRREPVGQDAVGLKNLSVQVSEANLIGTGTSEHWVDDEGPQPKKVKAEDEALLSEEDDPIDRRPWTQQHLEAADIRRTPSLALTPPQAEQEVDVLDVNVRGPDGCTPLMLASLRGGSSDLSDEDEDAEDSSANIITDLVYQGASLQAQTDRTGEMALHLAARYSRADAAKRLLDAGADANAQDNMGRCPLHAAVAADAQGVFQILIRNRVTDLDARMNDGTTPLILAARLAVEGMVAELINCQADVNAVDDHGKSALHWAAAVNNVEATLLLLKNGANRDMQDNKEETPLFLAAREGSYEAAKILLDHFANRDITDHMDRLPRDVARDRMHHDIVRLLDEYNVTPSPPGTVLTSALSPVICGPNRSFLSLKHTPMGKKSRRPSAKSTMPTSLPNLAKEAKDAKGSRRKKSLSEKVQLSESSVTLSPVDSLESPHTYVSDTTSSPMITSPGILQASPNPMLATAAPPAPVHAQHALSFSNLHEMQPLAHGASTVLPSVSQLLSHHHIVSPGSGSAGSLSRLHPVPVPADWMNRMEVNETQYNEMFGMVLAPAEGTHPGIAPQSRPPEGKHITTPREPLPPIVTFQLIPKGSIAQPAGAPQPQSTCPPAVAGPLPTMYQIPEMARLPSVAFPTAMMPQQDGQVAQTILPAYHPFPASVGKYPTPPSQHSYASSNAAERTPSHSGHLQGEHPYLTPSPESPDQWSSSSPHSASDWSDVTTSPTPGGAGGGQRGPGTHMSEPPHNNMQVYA
Assay [6] addresses Pro-neuregulin-1, membrane-bound isoform (Homo sapiens) (UniProt Q02297). In words: small molecules binding neuregulin-1 protein – biochemical, small-molecule microarray, fluorescence 635/667, psychiatric disease protein project, primary screen (AID 1075).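 Further: score combines 667 nm spot fluorescence with signal to noise.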 The settings on record: NRG1 binding, 635 nm fluorescence, higher = more signal.
For assay [7], the system named is Neuregulin-1 EGF-like domain. In words: small molecules binding NRG1 EGF domain – biochemical, small-molecule microarray, 635 nm fluorescence, primary screen (AID 1081).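 Further: binding of the protein to compounds printed on small-molecule microarray slides.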 As to conditions: higher = more signal.
Assay [8] in a line: FRG1 expression reporter modulators in myotubes – cell-based, C2C12 myotubes, firefly/Renilla luciferase, luminescence, FRG1 inhibition for FSHD, primary screen (AID 1084). The settings on record: FRG1 promoter luciferase, higher = more signal, called active from +8 up or from −8 down.
Assay [9] in a line: small molecules captured by biotinylated probe aFST – biochemical, small-molecule microarray, fluorescence 635/667, stem cell growth factor project, primary screen (AID 1086).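 Further: score merges 667 nm fluorescence with signal-to-noise of each printed compound spot.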 The settings on record: higher = more signal.
A short description of assay [10]: binders of probe aHhip on microarray, primary screen, stem cell growth factor project, biochemical, small-molecule microarray, fluorescence 635/667 (AID 1087).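 Further: score merges spot fluorescence at 667nm with spot signal to noise ratio.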 As to conditions: higher = more signal.
The test system of assay [11] is PRMT1 (protein arginine N-methyltransferase 1). In words: small molecules binding arginine methyltransferase PRMT1 – biochemical, small-molecule microarray, 635 nm fluorescence, primary screen (AID 1088).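 Further: binding of Prmt1 protein to compounds spotted on small-molecule microarray slides.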 The settings on record: higher = more signal.
Assay [12] in a line: growth effects on S. cerevisiae YJM789 – YJM789 clinical isolate, OD600, 24 h, basal, primary screen (AID 1089).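 Further: growth of clinical yeast isolate S. cerevisiae YJM 789 seeded 1000 cells per well; test concentration not given here.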 The settings on record: higher = more signal, called active from +8 up or from −8 down.
The nature of assay [13]: S. pombe growth modifiers, basal conditions – strain 972, OD600, 24 h, no modulator, primary screen (AID 1090).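 Further: basal condition with compound alone and no growth modifier present; test concentration not given here.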 As to conditions: S. pombe 972 growth, higher = more signal, called active from +8 up or from −8 down.
The nature of assay [14]: budding yeast growth modifiers under rapamycin – strain BY4716, OD600, 96 h, primary screen (AID 1091). Further: test concentration not given here. The settings on record: S. cerevisiae BY4716 + rapamycin, higher = more signal, called active from +8 up or from −8 down.
In assay [15] the target is Torsin-1A-interacting protein 2 (Homo sapiens) (UniProt Q8NFQ8). In words: small molecules binding lysate-expressed LULL1 – cell lysate, human LULL1 lysate, 635/667 nm fluorescence, primary screen (AID 1092).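 Further: probe is lysate of COS7 cells overexpressing human LULL1; score merges per-feature 667 nm fluorescence with signal-to-noise.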 As to conditions: small-molecule microarray, hLULL1 lysate binding, 635 nm fluorescence; higher = more signal.
Assay [16] is described as follows: optical density change of DRC41 E. coli – strain DRC41, OD650, 24 h, E. coli filamentation project, primary screen (AID 1093).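 Further: MC1000 strain lacking acrAB efflux and sulA so SOS filamentation is blocked; test concentration not given here.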 As to conditions: E. coli DRC41 growth, higher = more signal, called active from +8 up or from −8 down.
Assay [17] can be described thus: probe aLefty2 binding to arrayed compounds – biochemical, biotinylated probe, 635/667 nm fluorescence, primary screen (AID 1094).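 Further: score merges spot fluorescence near 667 nm with spot signal-to-noise ratio.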 The settings on record: small-molecule microarray, higher = more signal.
In assay [18] the test system is Noggin (protein binding on small-molecule microarray). In words: small molecules binding Noggin protein – biochemical, 635/667 nm fluorescence, primary screen (AID 1095).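 Further: score merges 667 nm feature fluorescence with signal to noise over triplicate slides.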 The settings on record: 635 nm fluorescence, higher = more signal.
Assay [19] addresses Neurogenic locus notch homolog protein 3 (Homo sapiens) (UniProt Q9UM47). In words: small molecules binding NOTCH3 protein – biochemical, 635/667 nm fluorescence, primary screen (AID 1096). The settings on record: small-molecule microarray, 635 nm fluorescence, higher = more signal.
A short description of assay [20]: probe aEGFR binding to arrayed compounds – biochemical, biotinylated probe, 635/667 nm fluorescence, primary screen (AID 1097).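 Further: probe is a biotinylated anti-EGFR antibody binding compounds printed on slides; score combines fluorescence near 667 nm and signal to noise of each spot.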 As to conditions: small-molecule microarray, higher = more signal.

The source made the active and inactive calls.

Neurogenic locus notch homolog protein 3 (Homo sapiens), sequence (Q9UM47 whole entry, looked up): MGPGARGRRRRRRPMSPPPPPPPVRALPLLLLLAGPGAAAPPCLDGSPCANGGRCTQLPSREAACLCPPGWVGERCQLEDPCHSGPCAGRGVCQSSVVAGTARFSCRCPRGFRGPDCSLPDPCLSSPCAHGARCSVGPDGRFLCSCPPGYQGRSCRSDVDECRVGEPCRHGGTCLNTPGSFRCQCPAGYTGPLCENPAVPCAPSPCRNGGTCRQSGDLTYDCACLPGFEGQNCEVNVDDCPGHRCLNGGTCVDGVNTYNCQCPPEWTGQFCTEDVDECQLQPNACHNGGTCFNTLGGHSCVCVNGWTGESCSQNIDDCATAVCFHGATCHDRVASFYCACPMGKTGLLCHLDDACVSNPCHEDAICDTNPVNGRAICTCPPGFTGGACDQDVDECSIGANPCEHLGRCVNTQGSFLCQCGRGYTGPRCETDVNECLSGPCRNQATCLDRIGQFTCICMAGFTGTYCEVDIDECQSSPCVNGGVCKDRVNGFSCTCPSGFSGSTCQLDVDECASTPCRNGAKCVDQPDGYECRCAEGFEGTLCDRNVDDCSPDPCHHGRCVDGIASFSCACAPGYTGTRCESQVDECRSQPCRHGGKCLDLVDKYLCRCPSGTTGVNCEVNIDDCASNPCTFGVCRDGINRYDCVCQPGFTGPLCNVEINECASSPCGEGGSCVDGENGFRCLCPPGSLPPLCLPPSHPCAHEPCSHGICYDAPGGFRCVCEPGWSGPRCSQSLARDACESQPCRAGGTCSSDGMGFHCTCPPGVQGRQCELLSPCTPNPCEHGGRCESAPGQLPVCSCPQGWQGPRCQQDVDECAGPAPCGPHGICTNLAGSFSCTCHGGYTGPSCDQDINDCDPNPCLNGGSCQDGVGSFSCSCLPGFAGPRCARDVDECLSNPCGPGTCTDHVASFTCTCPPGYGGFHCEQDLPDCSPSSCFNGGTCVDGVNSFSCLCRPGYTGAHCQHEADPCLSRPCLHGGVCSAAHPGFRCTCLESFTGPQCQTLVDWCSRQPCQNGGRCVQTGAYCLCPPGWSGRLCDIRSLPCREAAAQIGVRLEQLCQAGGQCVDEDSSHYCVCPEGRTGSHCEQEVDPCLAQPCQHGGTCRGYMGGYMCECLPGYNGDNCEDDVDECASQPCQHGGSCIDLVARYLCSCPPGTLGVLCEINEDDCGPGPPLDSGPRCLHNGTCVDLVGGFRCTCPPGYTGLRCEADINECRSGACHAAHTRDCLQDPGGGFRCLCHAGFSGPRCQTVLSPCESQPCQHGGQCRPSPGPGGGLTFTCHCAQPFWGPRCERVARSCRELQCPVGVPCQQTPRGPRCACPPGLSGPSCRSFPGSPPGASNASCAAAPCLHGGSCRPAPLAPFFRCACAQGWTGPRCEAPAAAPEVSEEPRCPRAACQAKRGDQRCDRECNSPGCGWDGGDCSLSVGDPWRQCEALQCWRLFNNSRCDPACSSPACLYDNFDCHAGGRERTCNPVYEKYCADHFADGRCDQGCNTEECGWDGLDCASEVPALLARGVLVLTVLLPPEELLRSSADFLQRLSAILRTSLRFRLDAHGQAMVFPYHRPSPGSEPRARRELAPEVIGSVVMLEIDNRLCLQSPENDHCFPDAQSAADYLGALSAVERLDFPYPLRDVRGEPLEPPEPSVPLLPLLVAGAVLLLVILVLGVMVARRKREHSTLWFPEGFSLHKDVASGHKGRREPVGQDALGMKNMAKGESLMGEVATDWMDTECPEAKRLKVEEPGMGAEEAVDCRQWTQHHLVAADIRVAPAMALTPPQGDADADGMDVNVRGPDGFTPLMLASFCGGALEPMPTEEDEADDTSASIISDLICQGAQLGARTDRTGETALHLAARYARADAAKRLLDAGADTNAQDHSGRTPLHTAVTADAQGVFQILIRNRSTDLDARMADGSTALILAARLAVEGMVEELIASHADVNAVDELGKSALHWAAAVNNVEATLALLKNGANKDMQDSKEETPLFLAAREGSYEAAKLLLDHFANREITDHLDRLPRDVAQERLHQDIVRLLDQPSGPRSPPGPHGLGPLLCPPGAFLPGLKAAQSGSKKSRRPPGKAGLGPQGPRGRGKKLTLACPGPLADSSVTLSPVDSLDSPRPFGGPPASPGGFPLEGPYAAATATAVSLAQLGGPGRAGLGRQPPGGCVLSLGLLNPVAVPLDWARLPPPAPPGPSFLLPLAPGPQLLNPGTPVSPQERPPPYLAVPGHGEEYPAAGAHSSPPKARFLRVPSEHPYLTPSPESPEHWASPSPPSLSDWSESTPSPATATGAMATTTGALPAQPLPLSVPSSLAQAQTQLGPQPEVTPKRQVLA

Regarding `Cc1ccc(S[C@]2(C(=O)NCC(C)C)CC(=O)N(Cc3cc(C(F)(F)F)cc(C(F)(F)F)c3)[C@@H]2c2ccc(CO)cc2)cc1`, the composite z-score in assay [1] was 0.436; in assay [2], -0.455; in assay [3], 0.047; in [4], -0.272; in [5], -0.598; in assay [6], 0.884. Moreover, the composite z-score in assay [7] was found to be 1.44; in [9] it was 0.0031; in assay [10] it was 0.0749; in assay [11], 0.407; in assay [15] it was 0.472; in assay [17] it was 0.522. Besides, the composite z-score in [18] is -0.671; in assay [19], -0.643; in assay [20], -0.073. Besides, the z-score was -0.775 (inactive) in assay [8]; -0.463 (inactive) in assay [12]; -0.924 (inactive) in [13]; -0.429 (inactive) in assay [14]; -0.869 (inactive) in assay [16].

Take `C=CC[C@]1(C(=O)NCc2ccccc2)N=C(c2ccc(OCCCO)cc2)O[C@H]1c1ccccc1CN=[N+]=[N-]`: the composite z-score in assay [1] is 0.0143; in assay [2], 0.234; in assay [3] it was 0.053; in assay [4], 0.505; in assay [5] it was 1.54; in assay [6], 1.05. Besides, the composite z-score in assay [7] stood at 1.11; in assay [9], 1.02; in assay [10], 0.0854; in assay [11], 1.35; in assay [15] it was 2.87; in assay [17], 0.0634. Also, the composite z-score amounted to 0.853 in assay [18], 1.06 in [19] and 0.107 in assay [20]. Moreover, the z-score in [8] is -2.43 (inactive); in assay [12] it was -0.755 (inactive); in [13], -0.175 (inactive); in assay [14] it was 1.54 (inactive); in assay [16], -0.765 (inactive).

`COCCCNC(=O)[C@@]1(CCS(=O)(=O)c2ccccc2)N=C(c2ccc(OCCCO)cc2)O[C@H]1c1ccccc1N=[N+]=[N-]`: the composite z-score in assay [1] is 0.205; in assay [2], 2.1; in assay [3], 0.137; in assay [4] it was 1.17; in [5] it was 1.48; in assay [6], 1.7. The composite z-score in assay [7] is 1.23; in assay [9], 1.63; in [10], -0.0645; in assay [11], 1.53; in assay [15], 3.47; in [17], 0.155. The composite z-score in assay [18] turned out to be 0.908; in assay [19], 1.07; in assay [20], 0.0135. Also, the z-score is 1.72 (inactive) in [8]; -1.2 (inactive) in assay [12]; 0.431 (inactive) in assay [13]; 1.36 (inactive) in assay [14]; 0.299 (inactive) in [16].

With `CC(C)[Si](C#CCCCC#N)(Oc1ccccc1Br)C(C)C`, the composite z-score in assay [1] is -0.517; in [2] it was 0.14; in assay [3] it was -0.182; in [4], 0.151; in assay [5], 0.266; in assay [6], 0.151. Also, the composite z-score in [7] is 0.204; in [9] it was 0.155; in assay [10], 0.316; in assay [11], 0.987; in assay [15], 0.86; in assay [17] it was -0.203. The composite z-score was 0.506 in assay [18], 0.653 in [19] and -0.0389 in [20]. The z-score in [8] was 0.382 (inactive); in assay [12] it was 1.13 (inactive); in assay [13], -1.09 (inactive); in assay [14], -1.96 (inactive); in assay [16] it was -0.146 (inactive).

With `CO[C@H]1O[C@H](CO)[C@@H](OC(=O)Nc2ccccc2)[C@@H]2OC(=O)[C@@H](Cc3ccc4ccccc4c3)C/C=C/C[C@H](Cc3ccc4ccccc4c3)C(=O)O[C@@H]12`, the composite z-score in assay [1] amounted to 0.0395; in assay [2], 0.821; in assay [3] it was 0.126; in [4], 0.908; in assay [5] it was 0.336; in assay [6], 0.915. Also, the composite z-score was 0.965 in assay [7]; 0.316 in [9]; -0.191 in assay [10]; 1.47 in assay [11]; 2.35 in [15]; -0.0403 in assay [17]. The composite z-score was 0.369 in assay [18], 0.977 in assay [19] and -0.0449 in assay [20]. Besides, the z-score was -1.62 (inactive) in assay [8]; -1.38 (inactive) in assay [12]; -1.57 (inactive) in assay [13]; 1.55 (inactive) in assay [14]; 2.64 (inactive) in assay [16].

As to `O=C1NC(=O)C2C1C=CC(C(O)c1ccc(-c3ccccc3)s1)N2Nc1ccc(Cl)cc1Cl` (stereo not given), the composite z-score in assay [1] is 0.0065; in [2], 0.285; in [3], 0.107; in [4] it was 0.297; in assay [5], 1.21; in assay [6], 1.48. Besides, the composite z-score in assay [7] was 0.706; in assay [9], 1.16; in assay [10], -0.0645; in assay [11], 0.193; in assay [15], 3.07; in [17], 0.214. Also, the composite z-score was 0.23 in [18], 0.983 in [19] and -0.106 in [20]. The z-score in assay [8] was 2.38 (inactive); in [12] it was -0.863 (inactive); in assay [13], -1.76 (inactive); in [14], 1.58 (inactive); in assay [16] it was -1.25 (inactive).

`O=C(O)[C@H](Cc1ccccc1)n1cc(-c2ccccc2)nn1`: the composite z-score in assay [1] is -0.37; in assay [2], -0.104; in assay [3], -0.0583; in [4], 0.399; in [5] it was 0.533; in [6] it was 0.0865. For the same compound, the composite z-score was 0.871 in assay [7]; 0.328 in assay [9]; -0.181 in [10]; 0.112 in assay [11]; 1.03 in [15]; -0.0592 in assay [17]. Also, the composite z-score in assay [18] is 0.197; in [19], 0.185; in assay [20], 0.119. The z-score in [8] is 1.33 (inactive); in assay [12] it was 0.306 (inactive); in assay [13], 0.865 (inactive); in assay [14], 0.173 (inactive); in assay [16], -0.741 (inactive).

For the compound `COc1ccc([Si](C)(C)[C@@H]2[C@@H](CC(=O)N3CCC[C@H]3CO)O[C@]3(C(=O)N(Cc4cccc(I)c4)c4ccccc43)[C@H]2C)cc1`, the composite z-score is 0.07 in assay [1]; 1.29 in assay [2]; -0.137 in assay [3]; 0.192 in [4]; 1.08 in assay [5]; 0.916 in assay [6]. For the same compound, the composite z-score was 1.17 in assay [7]; 0.453 in assay [9]; -0.0994 in assay [10]; 1.53 in [11]; 0.175 in [15]; 0.0678 in assay [17]. Further, the results for the composite z-score in assay [18], in assay [19] and in [20] were 1.62, 1.08 and 0.0807, respectively. For the same compound, the z-score in assay [8] was -1.06 (inactive); in assay [12] it was -1.23 (inactive); in assay [13] it was 0.0115 (inactive); in assay [14] it was 1.14 (inactive); in assay [16] it was 0.25 (inactive).

`COC(=O)[C@@]1(Cc2ccccc2)[C@H]2c3cc(C(=O)N(C)C)n(CCc4c[nH]c5ccc(O)cc45)c3C[C@H]2CN1C(=O)c1ccccc1`: the composite z-score in assay [1] was 0.808; in [2], -0.0685; in assay [3], 0.0518; in [4] it was 0.188; in [5], 0.832; in [6], -0.198. Moreover, the composite z-score in [7] is 1.29; in [9] it was 1.21; in [10] it was -0.191; in [11], 0.937; in [15], 3.11; in assay [17], 0.583. The composite z-score was 0.626 in assay [18], 0.751 in [19] and -0.0234 in [20]. Moreover, the z-score in [8] is 0.688 (inactive); in [12], -1.09 (inactive); in [13], 1.25 (inactive); in assay [14] it was 0.405 (inactive); in [16], 0.488 (inactive).
